# VDR inhibitor: vitamin D3 receptor (human) inhibition | Potency, µM, without a hit: max response, negative = inhibition, hits mostly inhibitors | hit rate 0.93% among 400,000 | VDR-SRC2-3 peptide fluorescence polarization, 2 h
#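 Compounds are added to VDR with labelled SRC2-3 coactivator peptide and held 2 h at room temperature. Inhibition of the VDR–peptide interaction is then read as a change in fluorescence polarization.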
# Tb PGK inh: inhibitors of T. brucei phosphoglycerate kinase; P07378; PGK/GAPDH coupled, Kinase-Glo luminescence, 60 min; Potency, µM (doses to about 57.5 µM), for inactives: top-dose activity change, negative = inhibition, usual class: inhibitors; hit rate 0.043% among 380,000; AID 602233; note: nearly all actives have a fitted effect of over 60% in size
# Target sequence (P07378 whole entry, looked up): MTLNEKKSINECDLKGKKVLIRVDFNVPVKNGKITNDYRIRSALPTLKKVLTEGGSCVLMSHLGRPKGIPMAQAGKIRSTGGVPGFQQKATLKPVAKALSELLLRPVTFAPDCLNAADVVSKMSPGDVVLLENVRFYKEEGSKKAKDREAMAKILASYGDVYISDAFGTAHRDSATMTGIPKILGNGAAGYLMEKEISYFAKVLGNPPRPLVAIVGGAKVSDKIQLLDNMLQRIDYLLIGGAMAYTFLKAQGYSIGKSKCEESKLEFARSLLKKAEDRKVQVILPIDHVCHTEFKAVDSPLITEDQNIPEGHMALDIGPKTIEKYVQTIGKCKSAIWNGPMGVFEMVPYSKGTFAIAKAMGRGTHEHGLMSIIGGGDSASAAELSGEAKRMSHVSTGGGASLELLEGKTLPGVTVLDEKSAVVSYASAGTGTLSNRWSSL
#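 Luminescent ATP detection (Kinase-Glo Plus) follows a 60-minute room-temperature incubation, with wells lacking PGK as controls. Buffer: 100 mM TEA (pH 7.6), 5 mM MgCl2, 0.01% Tween-20. Coupling enzyme GAPDH (100 nM final) supplies unstable 1,3-BPG in-well.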
# Tb PFK block: inhibitors of T. brucei phosphofructokinase | O15648 | T. brucei PFK, ADP-Glo luminescence | Potency, µM (titrated, usually from 57.5 µM), without a hit: top-dose activity, negative = inhibition, usual class: inhibitors | hit rate 0.17% among 330,000 | AID 485367;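 note: 0% = uninhibited 1x PFK enzyme wells and -100% = no-enzyme wells; nearly all actives have a fitted effect of over 60% in size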
#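 In TEA buffer at pH 8.0 with 5 mM MgCl2, enzyme (1.25 nM) converted F6P (0.5 mM) and ATP (0.1 mM) for 45 min at room temperature. ADP product was read by luciferase luminescence.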
# Pin1 inh: human Pin1 inhibition. Pin1 FP peptide displacement, HiFluor488, 10 min. Potency, µM (highest dose often 115 µM), inactives show at the top dose activity, negative = inhibition, usual class: inhibitors. Q13526. hit rate 0.009% among 390,000; active = well fitted inhibition curve with a large enough effect in the polarisation, with a control signal flat, not every such curve was filed as active; inconclusive = small, poorly fitted or top-dose-only effect, or effect the other way, or a change in a side signal; inactive = no such curve, though single readings can be large or run the other way; the % refers to the polarisation
# Target sequence (Q13526 whole entry, looked up): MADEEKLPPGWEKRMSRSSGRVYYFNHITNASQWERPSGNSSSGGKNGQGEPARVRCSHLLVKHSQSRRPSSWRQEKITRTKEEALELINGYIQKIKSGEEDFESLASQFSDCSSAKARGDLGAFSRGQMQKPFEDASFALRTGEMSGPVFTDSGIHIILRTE
# GLS inhibitor: glutaminase GLS (human) inhibition; O94925; GLS enzymatic activity, qHTS titration; Potency, µM (doses to about 45.5 µM), without a hit: at the highest dose activity change, negative = inhibition, actives largely listed as inhibitors; hit rate 0.21% among 410,000; AID 624170
#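 Glutamate formation by hKGA was monitored fluorometrically using coupled glutamate oxidase, HRP and Amplex Red. Substrate was added as 1 mM L-glutamine solution; incubation was 30 min at RT after an initial read.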
# Numbers without * were called inactive; i = inactive; ? = inconclusive; . = not tested or not shown; ! = repeats disagree. A selection: hits, their analogues and other compounds. The true share with any hit is near 1.1%. Unless noted, calls come from the whole dose curve; as a rule, active = well fitted curve in the direction sought with a large enough effect; inconclusive = small, poorly fitted or top-dose-only effect, or another doubt; inactive = no such curve, though single readings can be large; an effect the other way counts as inactive or inconclusive. Unless noted, % is set by controls: 0 for no effect and ±100 for the full control effect; potency is the fitted concentration of half-maximal effect.
SMILES,VDR inhibitor,Tb PGK inh,Tb PFK block,Pin1 inh,GLS inhibitor
CCc1ccc(CN(Cc2ccco2)c2cnc(S(C)(=O)=O)nc2C(=O)Nc2cccc(C)c2)cc1,3%,-3%,.,8%,-3%
Cc1ccc(-c2ccc(/C=N/NC(N)=S)o2)cc1,89µM*,i,2%,1%,?
COc1cccc2c(C)nc(Nc3nc(CSc4nnc(C)s4)cc(=O)[nH]3)nc12,79µM*,9%,-5%,?,81%
CN(C)Cc1cc(O)c(CN(C)C)cc1O,?,-21%,?,?,14µM*
O=C(O)c1ccc([N+](=O)[O-])c(CS(=O)(=O)c2ccc(Cl)cc2)c1,-4%,-1%,-4%,0%,2%
Nc1cc(C(=O)O)c(N)c2c1C(=O)c1ccccc1C2=O,8.9µM*,?,-12%,?,?
O=S(=O)(Nc1cccc(S(=O)(=O)N2CCOCC2)c1)c1cccs1,-3%,3%,-18%,-1%,28%
N#CC(C#N)=C(N)/C(C#N)=C/c1ccc2[nH]ccc2c1,50µM*!,.,.,.,.
O=C(CCN1CCOCC1)c1ccc2c(c1)OCCO2,56µM*,-10%,-1%,12%,-4%
COc1ccccc1N1CCN(CCn2c(=O)[nH]c3c([nH]c4ccccc43)c2=O)CC1,-1%,.,.,.,.
O=C(COC(=O)CSc1ccc([N+](=O)[O-])cc1)NCCCc1ccccc1,71µM*,i,-4%,0%,21%
CCSc1ccccc1C(=O)Nc1ccc(-c2nc3ccccc3s2)c(O)c1,7%,-3%,.,31%,-6%
C=CCNC(=O)/C(C#N)=C/c1ccc(OS(=O)(=O)c2ccc(C)cc2)c(OC)c1,28µM*,0%,1%,1%,10%
Cc1c(N2C(=O)/C(=C\C3CC=CCC3)SC2=S)c(=O)n(-c2ccccc2)n1C (stereo unspecified),50µM*,-4%,1%,1%,1%
C=CC(C1=CC(=O)C(OC)=C(OC)C1=O)c1ccccc1 (stereo unspecified),1µM*,.,.,.,.
Nc1ccc(Nc2ccccc2)c(S(=O)(=O)O)c1,9%,-25%,-5%,-9%,?
C[C@H](NC(=O)c1ccco1)C(=O)NCc1cccs1,-6%,0%,-4%,-8%,3%
COc1ccc(-c2nc3cnc(N(C)C)nc3n(C[C@H]3CCCO3)c2=O)cc1,-2%,.,.,.,.
O=S(=O)(c1ccccc1)N1CCC[C@@]2(CCN(c3ccccc3)C2)C1,32µM*,.,.,.,.
Cc1ccc(Nc2cc(C)c(O)c(C)c2)cc1,25µM*,4%,-5%,-1%,-10%
COc1cccc(C(=O)c2cn(CC(=O)NCc3ccccc3)c3nc(C)ccc3c2=O)c1,12%,8%,.,51%,-13%
Cc1cccc(CNc2nc(-c3c(C)noc3C)nc3ccccc23)c1,0%,.,.,.,.
COc1ccc(CCn2c3c(c(=O)[nH]c2=S)CN(C)CN3)cc1OC,-3%,.,.,3%,.
COc1cc(NS(C)(=O)=O)ccc1Cc1c2ccccc2nc2ccccc12,13%,.,.,.,.
O=C(O)Cn1cc(/C=C/[N+](=O)[O-])c2ccccc21,?,-4%,?,0%,-6%
SMILES,VDR inhibitor,Tb PGK inh,Tb PFK block,Pin1 inh,GLS inhibitor
CN(C)c1ccc(-c2ccc(C3C4C=CCCC4(C)C(=O)N3Cc3ccccc3)c(F)c2)cc1 (stereo unspecified),-12%,.,.,8%,.
Cc1ccc(CCC(=O)Nc2ccc(Cl)cc2)o1,-3%,-8%,-3%,9%,-3%
Nc1ccc(N)c(C(=O)O)c1,?,?,?,?,5.6µM*
COc1ccc(OC)c(NC(=O)c2cccc3c2C(=O)N(C2CCCCC2)C3)c1,22µM*!,-5%,-10%,-4%,0%
C=CC[C@@H](CC(=O)N(CCO)Cc1ccccc1)C(=O)NC[C@H](OC(=O)[C@@H](CC=C)Cc1ccc(F)cc1)c1ccccc1,18%,-4%,5%,0%,-10%
OCCN1CCN(CC(O)COCCOc2ccc(Br)cc2)CC1 (stereo unspecified),18µM*,i,2%,-9%,-19%
CC(C)(C)NC(=O)[C@@H]1C[C@H]2CCCC[C@@H]2CN1C[C@H](O)[C@H](Cc1ccccc1)NC(=O)[C@@H](CC(N)=O)NC(=O)c1ccc2ccccc2n1,-4%,.,.,.,.
CC[n+]1c(/C=C/C=C2/N(C)c3ccccc3C2(C)C)sc2ccccc21,35µM*,.,.,.,.
COc1ccccc1N(O)C1CC(=O)N(c2ccc(Br)cc2)C1=O (stereo unspecified),50µM*,0%,0%,-1%,-9%
Cc1cc(C)c(S(=O)(=O)c2ccccc2)c(Cl)n1,-4%,-1%,-13%,-2%,-21%
CCCCCCCCCCCCCCCC(=O)N[C@@H](COP(=O)(O)O)C(=O)O,13µM*,.,.,.,.
COc1ccc(-c2nc3ccc(C4=C(C)CC(=O)NN4)cc3[nH]2)cc1,-8%,.,.,.,32µM*
O=C(/C=C\c1ccccc1)Nc1ccc(NC(=O)c2ccco2)cc1,20µM*,12%,1%,1%,?
CN(Cc1ccco1)c1nc(-c2ccoc2)nc2ccccc12,45µM*,.,.,.,.
Cc1ccc(Nc2c(-c3ccccc3O)nc3cnccn23)cc1,1%,7%,-5%,2%,7.9µM*
Cc1ccc(S(=O)(=O)CCC(=O)N2CCN(c3ccc([N+](=O)[O-])cc3)CC2)cc1,25µM*,-5%,2%,-9%,9%
Nc1ccc(N2CCCCC2)c(S(=O)(=O)Nc2ccccc2Cl)c1,-14%,i,-9%,-10%,19%
Clc1cccc(CSc2nnc(C3CCNCC3)o2)c1,0%,-1%,.,-10%,4%
CN1CCN(c2ncnc3ccc(-c4ccoc4)cc23)CC1,45µM*,.,.,.,.
O=C(Nc1ccc(N2CCOCC2)c(S(=O)(=O)Nc2ccc(Cl)cc2)c1)c1ccc(=O)[nH]n1,3%,-18%,-3%,?,-16%
CCOc1cc(/C=N/N2CCN(Cc3ccccc3)CC2)ccc1O,-4%,-10%,1%,-4%,?
CCOc1ccc(C(=O)CC(Sc2ccc(C)cc2)C(=O)O)cc1 (stereo unspecified),?,-9%,10%,-4%,15%
C=CCn1c(NC(=O)c2ccc(Br)o2)c(C(=O)OCC)sc1=S,89µM*,-7%,-12%,-12%,11%
CN(CC(=O)Nc1c(Cl)cccc1Cl)C(=O)c1ccccc1SCC(=O)N1CCCC1,-4%,14%,1%,9%,16µM*
COc1ccccc1-c1noc2c1C(=O)NCC2,.,-2%,.,.,-1%
Cc1nc(-c2ccc(O)c(O)c2)cs1,-10%,1%,-29%,-2%,11µM*

# High-throughput results (PubChem)
